Measurements: PubChem BioAssay (NCI)
This is part of a sample that, as a whole, favours compounds with a hit. Of some 83,000 tested, about 20% had one in any assay.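 Interpretation: 100, growth as untreated; towards 0, rising growth inhibition; 0, no net growth; 0 to -100, cell death. Compounds scoring below 10 were considered active.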 The source made the active and inactive calls.

How the values were obtained:
Assay in all cases: NCI-60 one-dose screen, 48 h (100 = growth as untreated, 0 = no growth, -100 = all killed)
Conditions in all cases: 10 µM unless noted
DU-145 prostate = tested on: DU-145 prostate
K-562 leukemia = tested on: K-562 leukemia
MALME-3M melanoma = tested on: MALME-3M melanoma
MDA-MB-231 breast = tested on: MDA-MB-231 breast
RXF 393 renal = tested on: RXF 393 renal
SF-268 CNS = tested on: SF-268 CNS
SF-295 CNS = tested on: SF-295 CNS
SF-539 CNS = tested on: SF-539 CNS
UACC-257 melanoma = tested on: UACC-257 melanoma
M14 melanoma = tested on: M14 melanoma
HCT-15 colon = tested on: HCT-15 colon
HT29 colon = tested on: HT29 colon
SNB-75 CNS = tested on: SNB-75 CNS
SNB-19 CNS = tested on: SNB-19 CNS
U251 CNS = tested on: U251 CNS
PC-3 prostate = tested on: PC-3 prostate
SK-MEL-5 melanoma = tested on: SK-MEL-5 melanoma
UACC-62 melanoma = tested on: UACC-62 melanoma
LOX IMVI melanoma = tested on: LOX IMVI melanoma
SK-MEL-28 melanoma = tested on: SK-MEL-28 melanoma

Measured: growth

CC(C)C1=NOC(=O)C1=Cc1cn(-c2ccccc2)nc1-c1ccc(F)cc1
inactive: DU-145 prostate 74% | K-562 leukemia 29.2% | MALME-3M melanoma 90.8% | MDA-MB-231 breast 98.1% | RXF 393 renal 82.2% | SF-268 CNS 91.2% | SF-295 CNS 95.5% | SF-539 CNS 89.6% | UACC-257 melanoma 91% | M14 melanoma 67.4% | HCT-15 colon 61.4% | HT29 colon 28.8% | SNB-75 CNS 70.6% | SNB-19 CNS 81.7% | U251 CNS 51.3% | PC-3 prostate 38.5% | SK-MEL-5 melanoma 78.9% | UACC-62 melanoma 75.5% | SK-MEL-28 melanoma 82.7%
active: LOX IMVI melanoma 6.17%

N#Cc1c(-c2ccccc2)cc(-c2ccc(Nc3nc(Nc4ccc(Cl)cc4)nc(Nc4ccc(Cl)cc4)n3)cc2)nc1N
inactive: DU-145 prostate 34% | K-562 leukemia 32.6% | SF-268 CNS 51.9% | SF-295 CNS 75.5% | SNB-75 CNS 66% | SNB-19 CNS 100% | PC-3 prostate 20.7% | UACC-62 melanoma 54.5%
active: MALME-3M melanoma -68.1% | MDA-MB-231 breast -31.2% | RXF 393 renal -44.5% | SF-539 CNS -53.9% | UACC-257 melanoma -12.1% | M14 melanoma 2% | HCT-15 colon -38.3% | HT29 colon 9.85% | U251 CNS -35.4% | SK-MEL-5 melanoma -13.8% | LOX IMVI melanoma -88.7% | SK-MEL-28 melanoma -80.9%

CC(C)c1ccc(Cc2cnc(NC(=O)c3cc(Br)cs3)s2)cc1
active: RXF 393 renal -5.08% | SF-295 CNS 9.99% | SF-539 CNS 4.75% | HT29 colon 7.43% | SNB-75 CNS -3.65%
inactive: DU-145 prostate 38.5% | K-562 leukemia 18.2% | MALME-3M melanoma 31.1% | MDA-MB-231 breast 55.8% | SF-268 CNS 48.2% | UACC-257 melanoma 53.4% | M14 melanoma 15.8% | HCT-15 colon 21.6% | SNB-19 CNS 42.9% | U251 CNS 18.6% | PC-3 prostate 26.7% | SK-MEL-5 melanoma 10.1% | UACC-62 melanoma 42.5% | LOX IMVI melanoma 41.3% | SK-MEL-28 melanoma 53.5%

O=S(=O)(c1ccccc1)n1cc2c(c1)-c1nc(Nc3ncccn3)sc1CC2
active: SNB-75 CNS -16%
inactive: DU-145 prostate 34.6% | K-562 leukemia 73.8% | MALME-3M melanoma 50.3% | MDA-MB-231 breast 52.5% | RXF 393 renal 34.6% | SF-268 CNS 66.3% | SF-295 CNS 67.3% | SF-539 CNS 35.6% | UACC-257 melanoma 50.4% | M14 melanoma 45.8% | HCT-15 colon 68.7% | HT29 colon 66.2% | SNB-19 CNS 78.5% | U251 CNS 46.2% | PC-3 prostate 65.5% | SK-MEL-5 melanoma 35.4% | UACC-62 melanoma 63.6% | LOX IMVI melanoma 10.1% | SK-MEL-28 melanoma 73.9%

O=S(=O)(Nc1cc(Cl)ccc1Cl)c1ccc(-c2cnc(C3CC3)o2)cc1
active: HT29 colon 5.45% | SNB-75 CNS -8.98%
inactive: DU-145 prostate 70.8% | K-562 leukemia 12% | MALME-3M melanoma 55.7% | MDA-MB-231 breast 65.2% | RXF 393 renal 44.8% | SF-268 CNS 49.7% | SF-295 CNS 24.8% | SF-539 CNS 25.1% | UACC-257 melanoma 50.6% | M14 melanoma 29.1% | HCT-15 colon 26.2% | SNB-19 CNS 31.7% | U251 CNS 30.2% | PC-3 prostate 38.3% | SK-MEL-5 melanoma 31.1% | UACC-62 melanoma 33.2% | LOX IMVI melanoma 35.8% | SK-MEL-28 melanoma 63.2%

CCCNC(=O)Nc1ccc2cc3ccc(NC(=O)NCCC)cc3nc2c1
inactive: DU-145 prostate 118% | K-562 leukemia 60.8% | MALME-3M melanoma 79.1% | MDA-MB-231 breast 98.8% | RXF 393 renal 77.7% | SF-268 CNS 84.3% | SF-295 CNS 115% | SF-539 CNS 66.5% | UACC-257 melanoma 87.5% | M14 melanoma 89.1% | HCT-15 colon 94.5% | HT29 colon 98.5% | SNB-75 CNS 71.7% | SNB-19 CNS 68.1% | U251 CNS 61.2% | PC-3 prostate 81.5% | SK-MEL-5 melanoma 81.8% | UACC-62 melanoma 91.5% | LOX IMVI melanoma 72.2% | SK-MEL-28 melanoma 81.9%

CCC(C(=O)[C@@H](C)[C@@H](O)[C@H](C)[C@@H]1O[C@@H]([C@@H](CC)C(=O)ONC(=O)c2ccccc2)CC[C@@H]1C)[C@H]1O[C@]2(C=CC(=O)[C@]3(CC[C@@](C)([C@H]4CC[C@](O)(CC)[C@H](C)O4)O3)O2)[C@H](C)C[C@@H]1C (stereo not given in full)
active: DU-145 prostate -13% | K-562 leukemia -6.87% | MALME-3M melanoma -24.7% | MDA-MB-231 breast -53.2% | RXF 393 renal -6.41% | SF-295 CNS 1.07% | SF-539 CNS -62.8% | U251 CNS -19% | PC-3 prostate 8.93% | SK-MEL-5 melanoma -73.9% | UACC-62 melanoma -24.5% | LOX IMVI melanoma 4.55%
inactive: SF-268 CNS 28.4% | UACC-257 melanoma 32% | M14 melanoma 21.1% | HCT-15 colon 13.7% | HT29 colon 20.6% | SNB-75 CNS 27.6% | SNB-19 CNS 21.1% | SK-MEL-28 melanoma 20.6%

NNc1nc(-c2cccnc2)nc2c1sc(=S)n2-c1ccccc1
inactive: DU-145 prostate 106% | K-562 leukemia 75.5% | MALME-3M melanoma 100% | MDA-MB-231 breast 105% | RXF 393 renal 114% | SF-268 CNS 89.6% | SF-295 CNS 98.1% | SF-539 CNS 95.6% | UACC-257 melanoma 92.3% | M14 melanoma 99.9% | HCT-15 colon 96.3% | HT29 colon 90.3% | SNB-75 CNS 87.4% | SNB-19 CNS 113% | U251 CNS 90.6% | PC-3 prostate 72.6% | SK-MEL-5 melanoma 98.4% | UACC-62 melanoma 108% | LOX IMVI melanoma 86.7% | SK-MEL-28 melanoma 119%

CCOc1nc(-c2ccccc2)cc2c(O)c(C(=O)N/N=C/c3ccccc3)[nH]c(=O)c12
inactive: DU-145 prostate 115% | K-562 leukemia 48.2% | MALME-3M melanoma 136% | MDA-MB-231 breast 117% | RXF 393 renal 119% | SF-268 CNS 106% | SF-295 CNS 134% | SF-539 CNS 112% | UACC-257 melanoma 101% | M14 melanoma 118% | HCT-15 colon 104% | HT29 colon 105% | SNB-75 CNS 122% | SNB-19 CNS 105% | U251 CNS 106% | PC-3 prostate 93.5% | SK-MEL-5 melanoma 102% | UACC-62 melanoma 103% | LOX IMVI melanoma 109% | SK-MEL-28 melanoma 114%

COC12C=C/C(=C(/C(=O)OCc3ccncn3)C(=O)CCCCCCCCC3(OC)C=C/C(=C(/C(=O)OCc4ccncn4)C(=O)CCCCCCCC1)O3)O2
inactive: MDA-MB-231 breast 10.6% | HT29 colon 12.5% | SNB-75 CNS 48.7%
active: DU-145 prostate -41.8% | K-562 leukemia -5.58% | MALME-3M melanoma -54.3% | RXF 393 renal -77.3% | SF-268 CNS -3.7% | SF-295 CNS -15.9% | SF-539 CNS -18.2% | UACC-257 melanoma 4.41% | M14 melanoma -22.1% | HCT-15 colon -28.5% | SNB-19 CNS 7.75% | U251 CNS 0.453% | PC-3 prostate -36.7% | SK-MEL-5 melanoma -88.1% | UACC-62 melanoma -47.4% | LOX IMVI melanoma -54.8% | SK-MEL-28 melanoma -19.2%

COc1ccc(C(=O)c2cc3c(N)c(C(=O)Nc4ccc(C)cc4)sc3nc2C)cc1
inactive: DU-145 prostate 17.3% | K-562 leukemia 13.6% | MALME-3M melanoma 36.1% | MDA-MB-231 breast 22% | SF-268 CNS 39.4% | UACC-257 melanoma 58.1% | M14 melanoma 17.3% | HCT-15 colon 11.5% | SNB-19 CNS 28.9% | U251 CNS 19.2% | PC-3 prostate 25.1% | UACC-62 melanoma 30.6% | LOX IMVI melanoma 39.2% | SK-MEL-28 melanoma 54%
active: RXF 393 renal -20.4% | SF-295 CNS 10% | SF-539 CNS -16% | HT29 colon 9.18% | SNB-75 CNS -2.41% | SK-MEL-5 melanoma 6.93%

C=CC[Se]C(=O)Cc1c(C)n(C(=O)c2ccc(Cl)cc2)c2ccc(OC)cc12
inactive: K-562 leukemia 25.9% | SF-268 CNS 15.3%
active: DU-145 prostate -35.6% | MALME-3M melanoma -23.4% | MDA-MB-231 breast -56% | RXF 393 renal -57.5% | SF-295 CNS -28.8% | SF-539 CNS -89.5% | UACC-257 melanoma -34.8% | M14 melanoma -35.4% | HCT-15 colon 6.96% | HT29 colon 9.35% | SNB-75 CNS -68.6% | SNB-19 CNS -46% | U251 CNS -58.7% | PC-3 prostate -36% | SK-MEL-5 melanoma -69.7% | UACC-62 melanoma -66.1% | LOX IMVI melanoma 7.91% | SK-MEL-28 melanoma -16%

Cc1cccc(/C=C2\CN(C(=O)OC(C)(C)C)C/C(=C\c3cccc(C)c3)C2=O)c1
active: K-562 leukemia 5.44%
inactive: DU-145 prostate 106% | MALME-3M melanoma 90.6% | MDA-MB-231 breast 98.8% | RXF 393 renal 128% | SF-268 CNS 94.1% | SF-295 CNS 101% | SF-539 CNS 104% | UACC-257 melanoma 94.7% | M14 melanoma 90.5% | HCT-15 colon 76.2% | HT29 colon 46.5% | SNB-75 CNS 74.7% | SNB-19 CNS 95.9% | U251 CNS 63.6% | PC-3 prostate 89% | SK-MEL-5 melanoma 101% | UACC-62 melanoma 81.3% | LOX IMVI melanoma 47.1% | SK-MEL-28 melanoma 104%

COC1=CC(c2ccc[nH]2)=N/C1=C\c1[nH]c(C)c(C)c1CCC(=O)OCc1ccccc1
active: K-562 leukemia -7.62% | MALME-3M melanoma -64.8% | MDA-MB-231 breast -49.5% | RXF 393 renal -35.2% | SF-268 CNS 5.89% | SF-295 CNS -60.1% | SF-539 CNS -52.3% | UACC-257 melanoma -49% | M14 melanoma -60.8% | HCT-15 colon -32.2% | HT29 colon 5.68% | SNB-75 CNS -2.99% | U251 CNS -40.4% | PC-3 prostate -27.2% | SK-MEL-5 melanoma -89.2% | UACC-62 melanoma -54.7% | LOX IMVI melanoma -62.9% | SK-MEL-28 melanoma -32.6%
inactive: DU-145 prostate 18.4% | SNB-19 CNS 21%
